Our source for the Potency and outcome values is PubChem BioAssay (Tox21).

Values joined by “and” are separate entries in the source; they are usually repeats but may differ in a detail not shown here. Identical values can stand only once. Records with an inconclusive call do not appear. Some structures have more than one record in an assay (separate samples or runs), and their calls can disagree. Active and inactive are the calls of the source. Unless noted, calls come from the whole dose curve; as a rule, active = well fitted curve in the direction sought with a large enough effect in the repeat runs; inconclusive = weak or mixed curves; inactive = no such curve, though single readings can be large; an effect the other way counts as inactive or inconclusive.

Assay [1] in a line: qHTS assay for small molecule agonists of the p53 signaling pathway (AID 651631; calls by dose curve; note: nearly all actives have a fitted effect of over 15% in size). In a few lines:
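HCT-116 cells carrying a stable p53 response element–beta-lactamase reporter were plated, rested 5 h at 37 °C, then exposed to compound in DMSO for 16 h at 37 °C; reporter activity was read as FRET substrate fluorescence after 2 h at room temperature.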

Assay [2] is described as follows: qHTS assay for small molecules that induce genotoxicity in human embryonic kidney cells expressing luciferase-tagged ATAD5 (AID 651632). Note: nearly all actives have a fitted effect of over 15% in size. In outline: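 ATAD5-luc HEK293T, 2,000 cells/well; cpd or DMSO pin-transferred; 16 hr, 37C/5% CO2; Amplite 30 min RT; luminescence.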
Assay [3] is described as follows: qHTS assay for small molecule agonists of the p53 signaling pathway - cell viability (AID 651633; calls by dose curve; note: nearly all actives have a fitted effect of over 30% in size; note: potency is the fitted concentration of half-maximal effect). In outline:
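Viability counter-read: CellTiter-Glo luminescence (30 min, room temperature) in the same p53RE-bla plates. These plates had been exposed to compounds for 16 h at 37 C.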
On the technique in general: Quantitative high-throughput screening tests each substance at several concentrations.

A short description of assay [4]: qHTS assay for small molecules that induce genotoxicity in human embryonic kidney cells expressing luciferase-tagged ATAD5 - cell viability (AID 651634; calls by dose curve; note: nearly all actives have a fitted effect of over 25% in size; note: potency is the fitted concentration of half-maximal effect). In outline: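 Fluorescence from CellTiter-Fluor, reporting protease activity within live cells, served as the viability read-out. HEK293T cells carrying luciferase-tagged ATAD5 had been treated with compound for 15.5 hr at 37C.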

A short description of assay [5]: qHTS assay for small molecule disruptors of the mitochondrial membrane potential - cell viability (AID 720634; calls by dose curve;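 note: human HepG2 liver cancer cells; nearly all actives have a fitted effect of over 20% in size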). In outline: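 Cells: HepG2, 2,000/well, attached overnight. Compound 1 hr, 37 C/5% CO2. +m-MPI dye, +CellTiter-Glo 30 min RT. Readout: luminescence (ATP).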
A short description of assay [6]: qHTS assay to test for compound auto fluorescence at 535 nm (green) in HepG2 cells (AID 720675). Note: potency is the fitted concentration of half-maximal effect.
The nature of assay [7]: qHTS assay to test for compound auto fluorescence at 460 nm (blue) in HEK293 cells (AID 720678). In outline: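 Cells were seeded and left to adhere for 4-5 hr at 37C. Compounds were then pin-transferred. After an overnight incubation at 37C under 5% CO2, intrinsic fluorescence at 405/460 nm was measured and referenced to triamterene.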
The nature of assay [8]: qHTS assay to test for compound auto fluorescence at 590 nm (red) in HEK293 cells (AID 720679). Note: potency is the fitted concentration of half-maximal effect. In outline:
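Each well held 2,000 HEK293 cells in medium containing 10% dialyzed FBS. Following 4-5 hr attachment at 37C, 23 nL test compound or DMSO was added; plates sat overnight, and red fluorescence (540/590nm) was recorded.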

Assay [9] in a line: qHTS assay to test for compound auto fluorescence at 460 nm (blue) in HEK293 cell free culture (AID 720681). In outline: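 Blue fluorescence (Ex 405/Em 460 nm, triamterene-equivalent) was read immediately after pin transfer of compound or DMSO into medium (DMEM, 10% FBS) without cells.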
Assay [10] is described as follows: qHTS assay to test for compound auto fluorescence at 590 nm (red) in HEK293 cell free culture (AID 720683). Note: potency is the fitted concentration of half-maximal effect. In outline:
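Red-channel autofluorescence of compounds in culture medium (DMEM, 10% FBS), no cells, measured at 540/590 nm. Rose Bengal sodium is the reference fluorophore for equivalence.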

Assay [11] in a line: qHTS assay to test for compound auto fluorescence at 590 nm (red) in HepG2 cell free culture (AID 720684). Note: potency is the fitted concentration of half-maximal effect. In a few lines:
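Plate contents were MEM with 10% FBS plus test compound or DMSO, no cells. Fluorescence was recorded with 540 nm excitation and 590 nm emission.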

Assay [12] in a line: qHTS assay to test for compound auto fluorescence at 460 nm (blue) in HepG2 cell free culture (AID 720685). In a few lines: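 Compound (23 nL) or DMSO pinned into cell-free MEM with 10% FBS; blue fluorescence read at 405/460 nm excitation/emission, expressed as auto-fluorescence equivalency to triamterene.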
Assay [13] in a line: qHTS assay to test for compound auto fluorescence at 535 nm (green) in HepG2 cell free culture (AID 720686). Note: potency is the fitted concentration of half-maximal effect.
Assay [14] is described as follows: qHTS assay to test for compound auto fluorescence at 460 nm (blue) in HepG2 cells (AID 720687). In outline: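 Blue-channel autofluorescence (Ex/Em 405/460 nm, triamterene-equivalent) was measured after 1 hr compound exposure at 37 C, 5% CO2. Cells were HepG2, plated overnight at 37 C in MEM plus 10% FBS.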
Assay [15] is described as follows: qHTS assay to test for compound auto fluorescence at 590 nm (red) in HepG2 cells (AID 720674). In outline:
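We screened compounds on adherent HepG2 cells, incubating them for an hour at 37 C in 5% CO2 before reading emission at 590 nm under 540 nm excitation; values reflect equivalence to Rose Bengal sodium fluorescence.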

Assay [16] can be described thus: qHTS assay to test for compound auto fluorescence at 535 nm (green) in HEK293 cells (AID 720680).
Assay [17] is described as follows: qHTS assay to test for compound auto fluorescence at 535 nm (green) in HEK293 cell free culture (AID 720682). In a few lines: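 Read-out: 485/535 nm fluorescence intensity, calibrated against fluorescein. Medium only (DMEM + 10% FBS, no cells); test compound or DMSO vehicle added by pintool before plate reading.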
Assay [18] concerns the target Glucocorticoid receptor (Homo sapiens) (UniProt P04150). In words: qHTS assay to identify small molecule agonists of the glucocorticoid receptor (GR) signaling pathway (AID 720691; active = well fitted activation curve with a large enough effect in the signal ratio in the repeat runs, not every such curve was filed as active; the % refers to the signal ratio). The settings on record: GR-bla HeLa, beta-lactamase reporter ratio, 18 h; activation: at 62.4 µM (top of the series) unless noted. In a few lines: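 Fluorescence intensity from LiveBLAzer B/G FRET substrate (2 h, room temperature) reports beta-lactamase expression driven by the glucocorticoid response element in GR-bla HeLa cells after 18 h compound exposure at 37 C.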

The target is the same in assay [19]. Put plainly: qHTS assay to identify small molecule antagonists of the glucocorticoid receptor (GR) signaling pathway (AID 720692; active = well fitted inhibition curve with a large enough effect in the signal ratio in the repeat runs, not every such curve was filed as active; the % refers to the signal ratio). In outline:
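HeLa GR-bla cells; cmpd + dex 5 nM final, 18 h 37 C; LiveBLAzer B/G FRET substrate 2 h RT; fluorescence intensity read. Antagonist mode, qHTS.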
Tags give direction and shape of the fitted curve or compound fluorescence and quenching.

Glucocorticoid receptor (Homo sapiens), sequence (P04150 whole entry, looked up): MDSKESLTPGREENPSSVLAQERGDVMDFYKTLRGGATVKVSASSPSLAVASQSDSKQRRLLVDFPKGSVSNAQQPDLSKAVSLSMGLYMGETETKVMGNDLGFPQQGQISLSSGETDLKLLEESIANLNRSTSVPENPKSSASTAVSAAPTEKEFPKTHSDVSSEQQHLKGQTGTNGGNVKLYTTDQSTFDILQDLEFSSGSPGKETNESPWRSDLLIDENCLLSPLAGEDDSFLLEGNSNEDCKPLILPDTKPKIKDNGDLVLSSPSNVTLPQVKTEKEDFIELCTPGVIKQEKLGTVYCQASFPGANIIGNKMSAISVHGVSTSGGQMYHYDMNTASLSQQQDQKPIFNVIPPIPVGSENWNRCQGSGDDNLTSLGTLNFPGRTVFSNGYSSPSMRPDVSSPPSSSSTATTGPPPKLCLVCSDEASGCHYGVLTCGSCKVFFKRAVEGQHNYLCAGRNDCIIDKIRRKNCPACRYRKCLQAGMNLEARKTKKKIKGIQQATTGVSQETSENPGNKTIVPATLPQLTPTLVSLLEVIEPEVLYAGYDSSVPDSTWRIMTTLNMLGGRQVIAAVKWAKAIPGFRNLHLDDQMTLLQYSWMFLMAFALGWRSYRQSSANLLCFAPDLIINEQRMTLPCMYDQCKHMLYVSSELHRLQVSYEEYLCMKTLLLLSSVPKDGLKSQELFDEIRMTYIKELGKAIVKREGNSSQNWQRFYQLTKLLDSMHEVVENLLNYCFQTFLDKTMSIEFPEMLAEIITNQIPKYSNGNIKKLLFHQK

With `CCN(CC)c1ccc2c(-c3ccccc3C(=O)O)c3ccc(=[N+](CC)CC)cc-3oc2c1`, the Potency entry in assay [1], in assay [2], in [3] and in [5] was “inactive” throughout. Besides, the Potency in assay [4] was 21.7 µM (active); in assay [6] it was 31.6 µM (active); in assay [8] it was 1.12 µM [fluorescent] (active); in assay [10] it was 2 µM [fluorescent] (active); in [11], 1.12 µM [fluorescent] (active); in assay [13], 31.6 µM [fluorescent] (active). The result in [7], in assay [9], in assay [12] and in assay [14] was inactive.
In the case of `CCNc1cc(O)ccc1C`, the Potency entry in assay [1], in [2], in assay [3], in [4], in assay [5] and in [15] was “inactive” throughout. The Potency result in assay [6], in [8], in assay [10], in [11] and in [13] was “inactive” throughout. Moreover, the outcome in assay [7], in assay [16], in assay [9], in [17], in assay [12] and in assay [14] was inactive.
Regarding `C=C(C)C(=O)OCCOCC`, the Potency result in assay [1], in assay [2], in assay [3], in assay [4], in [5] and in assay [15] was “inactive” in each case. For the same compound, the Potency entry in [6], in [8], in assay [11], in assay [13] and in [18] was “inactive” in each case. For the same compound, the call in assay [7], in [16], in [9], in assay [17] and in assay [14] was inactive.
Turning to `O=C1[C@H]2CCCC[C@H]2C(=O)N1CCCCN1CCN(c2nsc3ccccc23)CC1`, the Potency entry in assay [1], in [2], in assay [3], in assay [4], in assay [5] and in [15] was “inactive” throughout. In addition, the Potency result in assay [6], in assay [10] and in assay [11] was “inactive” each time. The result in assay [7], in assay [16], in [9], in assay [17], in assay [12] and in assay [14] was inactive.
Regarding `COc1ccc(C)cc1[N+](=O)[O-]`, the Potency result in [1], in [2], in assay [3], in assay [4], in assay [5] and in assay [15] was “inactive” throughout. Further, the Potency result in [6], in assay [8], in assay [10], in [11], in assay [13] and in assay [18] was “inactive” throughout. Moreover, the Potency entry in assay [19] was “inactive”. Also, the outcome in assay [7], in assay [16], in assay [9], in assay [17], in assay [12] and in [14] was inactive.
`CCCCCC[C@@H](O)C/C=C\CCCCCCCC(=O)OC`: the Potency result in [1], in assay [2], in assay [3], in assay [4], in assay [5] and in [15] was “inactive” throughout. Further, the Potency entry in assay [6], in assay [8], in [10], in assay [11] and in [13] was “inactive” throughout. In addition, the call in assay [7], in assay [16], in assay [9], in assay [17], in assay [12] and in [14] was inactive.
With `OCc1cc(C(O)CNCCCCCCOCCCCc2ccccc2)ccc1O` (stereo not given), the Potency result in [1], in assay [2], in assay [4], in assay [5], in [15] and in assay [6] was “inactive” each time. For the same compound, the Potency entry in assay [8], in [10], in assay [11] and in assay [18] was “inactive” in each case. For the same compound, in [3], the Potency result is “inactive and 26.6 µM (active)”. For the same compound, the outcome in assay [7], in assay [16], in [9], in assay [17], in assay [12] and in [14] was inactive.
